Where “and” joins values, the source holds several entries; their conditions need not be identical. Identical values can stand only once. Compounds without any hit were thinned out: in the full panel of roughly 83,000, 20% have a hit.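 Compound tested at a single concentration for 48 hours in 96-well plates; a percent growth value below 10 was scored as active.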 A number with no mark means an inactive call. Calls of active or inactive are those of the source.

This passage reports growth results from PubChem BioAssay (NCI).

Some test systems named below: SR leukemia; RPMI-8226 leukemia; OVCAR-8 ovarian; OVCAR-5 ovarian; OVCAR-4 ovarian; SK-OV-3 ovarian; IGROV1 ovarian; OVCAR-3 ovarian; HS 578T breast; NCI/ADR-RES ovarian.
What all share (experiment): NCI-60 one-dose screen, 48 h (100 = growth as untreated, 0 = no growth, -100 = all killed)

As for `COc1cc(C(C)(C)C)cc(OC)c1C(O)(c1c(OC)cc(C(C)(C)C)cc1OC)c1c(OC)cc(C(C)(C)C)cc1OC`, the growth in the assay on SR leukemia (10 µM) is -77.5% (active); in the assay on RPMI-8226 leukemia (10 µM), -27.1% (active); in the assay with OVCAR-8 ovarian (10 µM) it was -64.3% (active); in the assay with OVCAR-5 ovarian (10 µM) it was -100% (active); in the assay on OVCAR-4 ovarian (10 µM), -99.6% (active); in the assay with SK-OV-3 ovarian (10 µM) it was -86.7% (active). For the same compound, the growth is 2.83% (active) in the assay with IGROV1 ovarian (10 µM), -94.1% (active) in the assay with OVCAR-3 ovarian (10 µM), -33.3% (active) in the assay on HS 578T breast (10 µM) and -56.8% (active) with NCI/ADR-RES ovarian (10 µM).

Regarding `O=c1[nH]cc(F)c(=O)[nH]1`, the growth was 27.6% and 37.4% in the assay on SR leukemia (10 µM); 24.8% in the assay on SR leukemia (25 µM); 31.6% in the assay with SR leukemia (50 µM); 39.4% and 59.5% with RPMI-8226 leukemia (10 µM); 41.4% with RPMI-8226 leukemia (25 µM); 53.1% with OVCAR-8 ovarian (10 µM). Besides, the growth is 46.7% in the assay with OVCAR-8 ovarian (50 µM); 82.1% and 70.7% with OVCAR-5 ovarian (10 µM); 44.3% with OVCAR-5 ovarian (25 µM); 73% in the assay with OVCAR-5 ovarian (50 µM); 72.6% and 107% in the assay on OVCAR-4 ovarian (10 µM); 59.4% with OVCAR-4 ovarian (25 µM). The growth was 68.5% with OVCAR-4 ovarian (50 µM); 70% and 74.7% in the assay with SK-OV-3 ovarian (10 µM); 77.5% with SK-OV-3 ovarian (25 µM); 54.3% and 44.1% in the assay with IGROV1 ovarian (10 µM); 51.2% in the assay with IGROV1 ovarian (25 µM); 46.2% in the assay on IGROV1 ovarian (50 µM). Moreover, the growth in the assay with OVCAR-3 ovarian (10 µM) was 52.5% and 72.2%; with OVCAR-3 ovarian (25 µM) it was 47.4%; in the assay with OVCAR-3 ovarian (50 µM) it was 31%; with HS 578T breast (10 µM), 99%; in the assay with HS 578T breast (25 µM), -10.8% (active); in the assay with HS 578T breast (50 µM), 58.8%. In addition, the growth is 67.2% and 63.5% in the assay on NCI/ADR-RES ovarian (10 µM); 47.6% in the assay on NCI/ADR-RES ovarian (25 µM); 56.5% with NCI/ADR-RES ovarian (50 µM).

`CN(C)CCC(=O)c1c[nH]c2ccccc12`: the growth was 91.5% in the assay on SR leukemia (10 µM); 98.1% with RPMI-8226 leukemia (10 µM); 112% in the assay on OVCAR-8 ovarian (10 µM); 109% in the assay with OVCAR-5 ovarian (10 µM); 111% with OVCAR-4 ovarian (10 µM); 96.6% in the assay on SK-OV-3 ovarian (10 µM). In addition, the growth in the assay with IGROV1 ovarian (10 µM) was 106%; with OVCAR-3 ovarian (10 µM) it was 110%; in the assay on HS 578T breast (10 µM), 106%; in the assay with NCI/ADR-RES ovarian (10 µM), 110%.

As for `CSc1ccc2c(c1)C(N1CCN(C)CC1)Cc1ccccc1S2` (stereo not given), the growth with SR leukemia (10 µM) is -32.8% (active); in the assay with RPMI-8226 leukemia (10 µM), 24.3%; in the assay with OVCAR-8 ovarian (10 µM), 67.9%; in the assay on OVCAR-5 ovarian (10 µM), 41.7%; in the assay on OVCAR-4 ovarian (10 µM), 36.1%; in the assay with SK-OV-3 ovarian (10 µM) it was 86.2%. The growth in the assay with IGROV1 ovarian (10 µM) was 20.8%; with OVCAR-3 ovarian (10 µM) it was 61.4%; in the assay on HS 578T breast (10 µM), 39.8%; with NCI/ADR-RES ovarian (10 µM) it was 49.2%.

Take `Cc1cnc(/C=N\NC(N)=S)c2cccc(N)c12`: the growth with SR leukemia (10 µM) was -16.3% (active); with RPMI-8226 leukemia (10 µM), -9.76% (active); in the assay with OVCAR-8 ovarian (10 µM) it was 17.7%; in the assay on OVCAR-5 ovarian (10 µM) it was 34.9%; in the assay with OVCAR-4 ovarian (10 µM), 31.9%; with SK-OV-3 ovarian (10 µM) it was 22.9%. Also, the growth in the assay on OVCAR-3 ovarian (10 µM) is 0.342% (active); in the assay with HS 578T breast (10 µM), 69.1%; in the assay with NCI/ADR-RES ovarian (10 µM), 10.9%.

Regarding `BrC/C=C/C[P+](c1ccccc1)(c1ccccc1)c1ccccc1`, the growth in the assay with RPMI-8226 leukemia (10 µM) is 4.56% (active); with OVCAR-8 ovarian (10 µM), 28.3%; in the assay with OVCAR-5 ovarian (10 µM), 85.2%; with OVCAR-4 ovarian (10 µM), 98.8%; in the assay with SK-OV-3 ovarian (10 µM), 95.5%; in the assay with IGROV1 ovarian (10 µM), 83.8%. Besides, the growth in the assay on OVCAR-3 ovarian (10 µM) is 32.4%; in the assay with HS 578T breast (10 µM) it was 92.4%; in the assay with NCI/ADR-RES ovarian (10 µM), 96.7%.
